The record followed here is paper PMC4336329 (PLoS ONE, 2015).

Among all 310,000 compounds or so, about 14,000 (4.5%) showed an effect of 50% or more. Effects have a minus sign here. The entries come from a sample that favours strong results as a whole.
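Note: peak tail current of the secondary pulse compared with the same well before compound.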

The target in the assay is human ether-à-go-go-related gene (hERG) potassium channel (human, UniProt Q12809). Description: primary screen, population patch clamp on CHO cells stably expressing hERG; higher = less effect of the substance.
human ether-à-go-go-related gene (hERG) potassium channel, sequence (Q12809 whole entry, looked up): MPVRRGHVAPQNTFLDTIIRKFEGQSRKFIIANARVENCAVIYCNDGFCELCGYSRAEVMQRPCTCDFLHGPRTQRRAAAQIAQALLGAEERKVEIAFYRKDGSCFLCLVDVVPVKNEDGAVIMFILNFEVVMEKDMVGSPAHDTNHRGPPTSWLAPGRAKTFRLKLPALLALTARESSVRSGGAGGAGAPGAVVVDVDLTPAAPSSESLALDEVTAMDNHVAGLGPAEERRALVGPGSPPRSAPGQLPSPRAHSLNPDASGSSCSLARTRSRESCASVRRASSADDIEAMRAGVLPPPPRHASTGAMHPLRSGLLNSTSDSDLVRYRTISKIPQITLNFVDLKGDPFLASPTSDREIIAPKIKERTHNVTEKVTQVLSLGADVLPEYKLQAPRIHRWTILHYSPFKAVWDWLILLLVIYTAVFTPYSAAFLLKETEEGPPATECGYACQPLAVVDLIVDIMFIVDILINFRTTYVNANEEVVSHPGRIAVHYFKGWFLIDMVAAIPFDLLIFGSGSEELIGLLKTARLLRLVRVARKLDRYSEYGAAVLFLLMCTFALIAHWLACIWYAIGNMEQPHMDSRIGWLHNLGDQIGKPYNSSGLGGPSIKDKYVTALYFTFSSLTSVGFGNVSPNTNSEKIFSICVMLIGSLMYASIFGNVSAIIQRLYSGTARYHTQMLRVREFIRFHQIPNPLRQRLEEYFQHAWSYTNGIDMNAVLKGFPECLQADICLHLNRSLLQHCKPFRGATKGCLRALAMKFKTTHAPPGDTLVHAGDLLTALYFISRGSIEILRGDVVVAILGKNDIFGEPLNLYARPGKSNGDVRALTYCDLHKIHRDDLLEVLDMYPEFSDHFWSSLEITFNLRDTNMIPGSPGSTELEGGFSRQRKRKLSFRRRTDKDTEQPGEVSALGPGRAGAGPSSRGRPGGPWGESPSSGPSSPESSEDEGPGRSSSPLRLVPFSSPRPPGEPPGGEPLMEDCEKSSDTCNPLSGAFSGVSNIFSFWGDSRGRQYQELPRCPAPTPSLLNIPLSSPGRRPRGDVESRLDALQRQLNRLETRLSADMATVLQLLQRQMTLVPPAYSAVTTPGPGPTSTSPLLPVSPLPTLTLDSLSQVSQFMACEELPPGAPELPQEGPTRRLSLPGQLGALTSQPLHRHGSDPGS
Take `Cc1ccc(-c2nnc(SCc3ccc(C#N)cc3)n2Cc2ccco2)cc1`: the “hERG current change (%, negative = inhibition) at 10uM” value was -20.6%.
To `OC1CCN(Cc2cccc(Oc3ccccc3)c2)CC1` belongs 6.4%; to `C(=N\Nc1nc(Nc2ccccc2)nc(Nc2ccccc2)n1)/c1cccnc1`, -4.87%; to `O=C(O)CN1CCN(C(c2ccccc2)c2ccccc2)CC1`, 30.4%.
For `Cc1ccc(NC(=O)CN2CCN(Cc3ccccc3)CC2)cc1Cl` the value was -46%.
For `O=c1[nH]nc(Cc2ccccc2)c2ccccc12` the value was 4.16%; for `CCC(=O)N1CCN(C(=O)c2ccccc2)CC1`, 1.82%; for `COc1ccc(C(=O)Nc2nc3ccc(OC)cc3s2)cc1`, 12.6%.
Consider `COc1cccc(NC(=O)CCCCCN2C(=O)[C@@H]3Cc4ccccc4CN3C2=O)c1`, for which the “hERG current change (%, negative = inhibition) at 10uM” value is listed as -37.7%.
Regarding `Cc1cc(N/N=C/c2ccccc2F)c2ccccc2n1`, the “hERG current change (%, negative = inhibition) at 10uM” value came to 9.06%.
In the case of `CCCn1c(N)c(N2CCCCC2)c(=O)n(CC(=O)Nc2ccccc2C)c1=O`, the “hERG current change (%, negative = inhibition) at 10uM” value is recorded as 14.6%.
In the case of `COc1ccccc1NC(=O)Nc1nn(C)c2cccc(N(C)C)c12`, the “hERG current change (%, negative = inhibition) at 10uM” value is reported as 11%.
For `COc1ccc(C(OCC(O)CNCCc2ccc(S(N)(=O)=O)cc2)c2ccc(OC)cc2)cc1` (stereo not shown) the value was -43.2%.
To `O=C(CN1C(=O)CSc2ncccc21)N1CCOCC1` belongs -6.66%.
To `Cc1nn(CCC(=O)O)c(C)c1C` belongs 5.72%; to `CCn1c(=O)c2c(nc3n2CCCN3CCc2ccccc2)n(C)c1=O`, -21.2%; to `CCN(CC)CCNCc1ccc(Br)cc1OCC(=O)NCc1ccccc1.Cl`, -67.2%.
With `O=[N+]([O-])c1ccc(C(O)CN2CCN(C/C=C/c3ccccc3)CC2)cc1` (stereo not shown), the “hERG current change (%, negative = inhibition) at 10uM” value is given as -76.9%.
For `O=C(c1cccc(F)c1)N1C2C=CC(C2)C1(C(F)(F)F)C(F)(F)F` (stereo not shown) the value was -0.667%; for `COCCNS(=O)(=O)c1cc(C(=O)O)ccc1OC`, 15.9%; for `CC(C)=CCC(C)(C)C1OCCN1C(=O)c1ccccc1` (stereo not shown), -18.7%.
For `O=C(CN1CCCC1)NN=C(c1ccccc1)c1ccccc1`, the “hERG current change (%, negative = inhibition) at 10uM” value is on record as -68.3%.
To `CN1CCc2c(sc3c2C(=O)NC(c2ccc4c(c2)OCO4)N3)C1` (stereo not shown) belongs -16.5%; to `O=[N+]([O-])c1ccc2cn(-c3ccccc3)nc2c1`, -0.226%.
To `COC(=O)CCCCCCCCCC[N+]1(C)CCCCC1.[I-]` belongs -0.248%; to `N=c1c2c(ncn1CCCO)Oc1c(ccc3ccccc13)C2c1ccccc1` (stereo not shown), -70.4%; to `N#CCCN(Cc1cccnc1)C(=O)Nc1ccccc1`, -3.06%.
For `CCOc1nc2cnccc2n(CC(=O)Nc2ccccc2F)c1=O` the value was 26.4%.
For the compound `CN1CCN(c2ccccc2NC(=O)c2ccc([N+](=O)[O-])o2)CC1`, the “hERG current change (%, negative = inhibition) at 10uM” value is given as -69.6%.
For the compound `O=C(COc1ccc(Cl)cc1)NCCNC(=O)c1cnccn1`, the “hERG current change (%, negative = inhibition) at 10uM” value is on record as 5.3%.
As to `Cc1ccc(S(=O)(=O)N/N=C/c2cccs2)cc1`, the “hERG current change (%, negative = inhibition) at 10uM” value was 9.65%.
To `CCCOc1ccc(/C(O)=C2/C(=O)C(=O)N(CCCOC)C2c2ccncc2)cc1` (stereo not shown) belongs -53.1%; to `[Br-].c1ccc(-c2cn(-c3ccccc3)c3[n+]2CCCS3)cc1`, -3.51%; to `c1ccc(-n2cc(CN3CCC(N4CCOCC4)CC3)c(-c3ccc4c(c3)OCO4)n2)cc1`, -50.8%.
For `O=C(COC(=O)CSc1ccc([N+](=O)[O-])cc1)NCC1CCCO1` (stereo not shown) the value was 12.3%.
Regarding `C(=N\N1CCOCC1)/c1ccsc1.O=P(O)(O)O`, the “hERG current change (%, negative = inhibition) at 10uM” value is recorded as 18.8%.
For `c1c(C2CCCCC2)n[nH]c1CN1CCCCC1` the value was -53.9%.
In the case of `CN(Cc1cccnc1)Cc1cn(Cc2ccccc2)nc1-c1ccc2c(c1)OCO2`, the “hERG current change (%, negative = inhibition) at 10uM” value is given as -11.7%.
To `Cn1c(=O)n(C)c2cc(N3CCOCC3)c(NC(=O)c3ccc(F)cc3)cc21` belongs -8.15%; to `CCOC(=O)c1cc2c(=O)n3ccccc3nc2n(CCCOC)c1=NC(=O)c1cccnc1`, -68%; to `CCC1=NN(C(=O)Cc2ccc(OC)cc2)C(O)(C(F)(F)F)C1` (stereo not shown), -6.51%.
`CCN(CC)CCn1c(SCC(=O)Nc2ccc3c(c2)CCC3)nc2ccccc2c1=O`: the “hERG current change (%, negative = inhibition) at 10uM” value is given as -83%.
To `CN(Cc1ccc(C(F)(F)F)cc1)C(=O)C1CCC(=O)N(C2CC2)C1` (stereo not shown) belongs -51.7%; to `COC(=O)c1ccc(N2CCN(CCNC(=O)Nc3ccc(OC)cc3)CC2)cc1`, -0.192%.
For `OCCCc1nc2n(n1)C(c1cccs1)C=C(c1ccccc1)N2` (stereo not shown) the value was -38.5%; for `Cc1ccc(S(=O)(=O)Nc2cc(C(=O)NCCN(C)C)ccc2N2CCCC2)cc1`, -6.83%.
To `COc1ccccc1Nc1nc(N)nc(CN2CCc3ccccc3C2)n1` belongs -44.8%; to `O=C(O)c1ccc(Oc2ccccc2)o1`, 23.2%; to `O=C(Cn1cc(C(=O)c2ccccc2F)c2ccccc21)NC1CC1`, -4.44%.
Regarding `CC(C)(C)Nc1nc(NCc2cccnc2)nc(N2CCOCC2)n1`, the “hERG current change (%, negative = inhibition) at 10uM” value is 4.02%.
For `COc1cc(/C=N/NC(=O)C(=O)NCc2cccnc2)cc(OC)c1OC` the value was 5.17%; for `CCOc1ccc(C(=O)OC2CCCN(C)C2)cc1.Cl` (stereo not shown), -18.1%; for `COCCNC(=S)N(CCc1c(C)[nH]c2ccc(F)cc12)Cc1cccnc1`, -21.5%.
To `CCn1c(SCc2nc(-c3ccc(OC)c(OC)c3)no2)nnc1-c1cccs1` belongs -40.1%; to `CCN1C(=C(C#N)C#N)C=Cc2cc(C)ccc21`, 15.7%.
`Cc1ccc(CS(=O)(=O)c2ncc(Cl)c(C(=O)Nc3nnc(C(C)C)s3)n2)cc1`: the “hERG current change (%, negative = inhibition) at 10uM” value worked out at 9.25%.
To `CN(C)c1nc(OCCNC(=O)Nc2ccccc2)nc(N2CCCCC2)n1` belongs 0.123%.
For `O=c1[nH]c(=O)n(-c2cccc(F)c2)c(O)c1/C=C1\C=Nc2ccccc21` the value was 14%; for `Cc1cccnc1CN1CCN(Cc2nc(C(c3ccccc3)c3ccccc3)no2)CC1`, -56.2%.
For `COc1ccc(Oc2ncnc3sccc23)cc1` the value was 1.8%; for `O=C(CNC(=O)C(c1ccccc1)c1ccccc1)N/N=C/c1ccc(O)cc1O`, -4.68%; for `C/C(=N/NC(N)=S)c1ccccc1[N+](=O)[O-]`, 7.13%.
Take `c1ccc(OCCCc2nc(-c3ccccn3)no2)cc1`: the “hERG current change (%, negative = inhibition) at 10uM” value is -0.0161%.
For `COc1ccc(CNC(=O)C(C)N2CCN(c3ccc(C(C)=O)cc3)CC2)cc1` (stereo not shown) the value was -55.1%; for `NS(=O)(=O)c1ccc(CCNC(=O)CN2C(=O)c3ccccc3S2(=O)=O)cc1`, 1.3%; for `COc1ccc(-c2[nH]ncc2CN2CCC(C(=O)c3ccc(F)cc3)CC2)cc1`, -76.2%.
For `COc1cc(/C=N/NC(=O)c2ccccn2)ccc1OC(=O)c1ccc(Br)cc1` the value was 1.06%.
In the case of `NNC(=O)CSCc1ccc(Cl)cc1Cl`, the “hERG current change (%, negative = inhibition) at 10uM” value is recorded as -2%.
Take `O=C(Nc1ccc(F)cc1F)c1ccc2c(c1)OCCO2`: the “hERG current change (%, negative = inhibition) at 10uM” value is on record as 15.4%.
Take `Cc1ccc(C2(CCNCc3ccc(N(C)C)cc3)CCOC(C(C)C)C2)cc1` (stereo not shown): the “hERG current change (%, negative = inhibition) at 10uM” value is -64.1%.
To `CCc1cc(C(=O)c2ccc(OC)cc2)c(NC(=O)CN2CCN(C)CC2)s1` belongs -71.3%; to `O=c1[nH]c(O)c(N=Nc2ccc(S(=O)(=O)N3CCOCC3)cc2)c(=O)[nH]1`, -4.59%; to `C=C(C)Cn1c(=O)c2c(nc3n2CC(C)CN3Cc2ccccc2)n(C)c1=O` (stereo not shown), -65.6%.
For `NS(=O)(=O)c1ccc(CCNC(=O)[C@@H]2CCCN2S(=O)(=O)c2ccccc2F)cc1` the value was -2.88%; for `Cc1nn(CC(=O)Nc2ccc3c(c2)nc(CN2CCCC2)n3C)c(=O)c2ccccc12`, -13.4%; for `Cc1cc(OCC(=O)Nc2ccc(OCc3ccccc3)cc2)nc(C(C)C)n1`, 3.36%.
As to `COc1ccc(N2CCN(C(=O)CN(c3cccc(OC)c3)S(=O)(=O)c3ccccc3)CC2)cc1`, the “hERG current change (%, negative = inhibition) at 10uM” value came out at -19.4%.
For `COc1ccc(S(=O)(=O)N2CCN(C)CC2)cc1C(=O)Nc1ccccc1` the value was 1.79%; for `CCC(C)(C)n1nnnc1C(c1ccc2ncccc2c1)N1CCN2CCCC2C1` (stereo not shown), -10.8%.
As for `COc1ccc(Cl)cc1Nc1nc(C)cc(C)c1C(N)=O`, the “hERG current change (%, negative = inhibition) at 10uM” value is on record as 14.3%.
For `COC(=O)c1ccc(N2CCN(S(=O)(=O)c3c(C)cc(C)cc3C)CC2)c([N+](=O)[O-])c1` the value was 21.4%; for `NC(=O)COC(=O)c1sc2ccccc2c1Cl`, 24.3%.
